# Experimental data: PubChem BioAssay (Tox21)
# Results filed as inconclusive are left out. Entries that show only a call come without a potency. Activity calls are given as the source filed them. Calls come from the whole dose curve.
# Target: 5-hydroxytryptamine receptor 2A (Homo sapiens) (UniProt P28223)
# Experiment: 5-hydroxytryptamine receptor 2A (HTR2A) small molecule agonists, cell-based qHTS assay (AID 1963587); note: nearly all actives have a fitted effect of over 30% in size
# Settings: HTR2A-CHO cells, calcium flux fluorescence, agonist mode; series mostly up to 76.8 µM
# Excerpt: National Center for Advancing Translational Sciences [NCATS]
# Division of Preclinical Innovation [DPI]
# U.S. Environmental Protection Agency [EPA]
# National Institutes of Environmental Health Sciences [NIEHS]
# National Toxicology Program [NTP]
# U.S. Food and Drug Administration [FDA]
# The HTR2A receptor is a subtype of the 5-HT2 receptor that belongs to the serotonin receptor family and is a G protein-coupled receptor (GPCR). The HTR2A-CHO cell line stably expressing human 5-hydroxytryptamine receptor 2A (HTR2A) can be used for screening agonists of interactions between 5-HT2 and its ligands. The HTR2A-CHO calcium flux assay is a homogeneous fluorescence-based assay for detecting the intracellular calcium level using FDSS kinetic plate reader system.
# HTR2A-CHO cells were dispensed at 2000 cells/3uL/well in 1536-well black-clear bottom plates using a Multidrop Dispenser. After the assay plates were incubated at a 37 C/5% CO2 incubator for 18 h, 3 uL of Dye Loading Buffer was transferred to the assay plate by a Flying Reagent Dispenser. The assay plates were incubated at 37 C for 1h. For agonist mode, 23 nL of compounds dissolved in DMSO, positive controls or DMSO only was transferred to the assay plate by a pin tool. The fluorescence intensity in the plates was measured using FDSS 7000EX kinetic plate reader for 2 min at 1 sec intervals.
# Sequence of 5-hydroxytryptamine receptor 2A (Homo sapiens) (P28223 whole entry, looked up): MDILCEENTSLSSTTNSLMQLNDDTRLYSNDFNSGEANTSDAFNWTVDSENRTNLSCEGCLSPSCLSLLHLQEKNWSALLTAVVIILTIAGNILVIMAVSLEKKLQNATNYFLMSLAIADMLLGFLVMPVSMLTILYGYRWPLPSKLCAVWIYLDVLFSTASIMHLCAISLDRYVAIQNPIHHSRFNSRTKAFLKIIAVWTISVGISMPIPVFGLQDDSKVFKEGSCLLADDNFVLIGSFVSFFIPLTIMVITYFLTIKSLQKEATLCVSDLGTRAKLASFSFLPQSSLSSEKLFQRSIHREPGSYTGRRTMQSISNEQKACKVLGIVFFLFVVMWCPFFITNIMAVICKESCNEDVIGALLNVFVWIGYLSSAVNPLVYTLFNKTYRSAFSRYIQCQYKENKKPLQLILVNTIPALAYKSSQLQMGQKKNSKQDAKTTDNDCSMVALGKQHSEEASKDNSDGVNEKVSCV
row,Structure (SMILES),Potency
1,N#Cc1nn(-c2c(Cl)cc(C(F)(F)F)cc2Cl)c(N)c1S(=O)C(F)(F)F (stereo not given),inactive
2,c1ccc(CN2CCNCC2)cc1,inactive
3,COS(=O)(=O)c1ccc(C)cc1,inactive
4,Oc1ccccc1-c1ccccc1,inactive
5,C=CC(=O)OCCO,inactive
6,O=C(O)c1ccc(=O)[nH]c1,inactive
7,CN(C)c1nc(=O)n(C2CCCCC2)c(=O)n1C,inactive
8,ClCc1ccccc1,inactive
9,ClC1=C(Cl)[C@]2(Cl)[C@@H]3[C@@H](Cl)[C@@H](Cl)C[C@@H]3[C@@]1(Cl)C2(Cl)Cl,inactive
10,CN1C(=O)CCS(=O)(=O)C1c1ccc(Cl)cc1 (stereo not given),inactive
11,CCC(C)c1cc([N+](=O)[O-])cc([N+](=O)[O-])c1O (stereo not given),inactive
12,CCN(CC)Cc1nccn1-c1ccc([N+](=O)[O-])cc1C(=O)c1ccccc1Cl,inactive
13,O=[N+]([O-])/N=C1\NCCN1Cc1ccc(Cl)nc1,inactive
14,Cc1ccc([N+](=O)[O-])cc1,inactive
15,CCOP(=S)(OCC)O/N=C(\C#N)c1ccccc1,inactive
16,CCCCC(C#N)(Cn1cncn1)c1ccc(Cl)cc1 (stereo not given),inactive
17,CON(C)C(=O)Nc1ccc(Cl)cc1,inactive
18,CCCCCCOC(=O)c1ccccc1C(=O)OCCCCCC,inactive
19,Nc1c(Cl)cc([N+](=O)[O-])cc1Cl,inactive
20,ClC1=C(Cl)C2(Cl)C3C(Cl)C(Cl)CC3C1(Cl)C2(Cl)Cl (stereo not given),inactive

row,Structure (SMILES),Potency
1,O=C(O)C1C(C(=O)O)C2(Cl)C(Cl)=C(Cl)C1(Cl)C2(Cl)Cl (stereo not given),inactive
2,O=C(O)CF,inactive
3,COc1ccc(C(O)(c2cncnc2)C2CC2)cc1 (stereo not given),inactive
4,Cc1ccccc1N,inactive
5,CCCCOCCOC(C)=O,inactive
6,Cc1cc(Cl)ccc1OCCCC(=O)O,inactive
7,Nc1ccc(Cl)cc1,inactive
8,CN(N=O)C(N)=O,inactive
9,COP(=O)(NC(C)=O)SC (stereo not given),inactive
10,N#CCC#N,inactive
11,Cc1ccc(O)c(C)c1,inactive
12,ClCCN1CCCC1,inactive
13,CCCCN(CCCC)SN(C)C(=O)Oc1cccc2c1OC(C)(C)C2,inactive
14,CCCCCCCCCCCOC(=O)c1ccccc1C(=O)OCCCCCCCCCCC,inactive
15,CN(C)[C@@H]1C(=O)C(C(N)=O)=C(O)[C@@]2(O)C(=O)C3=C(O)c4c(O)cccc4[C@@](C)(O)[C@H]3C[C@@H]12,inactive
16,Cc1cccc(N)c1C,inactive
17,Cc1cc(-c2ccc(N)c(C)c2)ccc1N,inactive
18,O=S(=O)(O)C(F)(F)C(F)(F)C(F)(F)C(F)(F)C(F)(F)C(F)(F)F,inactive
19,CC(=O)CCC(C)=O,inactive
20,COC(=O)NC(=S)Nc1ccccc1NC(=S)NC(=O)OC,inactive
